Measured values from PubChem BioAssay (NCI).
About 79,000 compounds went through this panel and 15% of them were active in at least one assay; those are over-represented in the sample as a whole. Unmarked numbers belong to inactive results. Activity calls are given as the source filed them. Cut-off read from the data, not from the text of the source: active = growth inhibition above about 70%; inactive = the rest.

Experiments:
[1] = NCI Yeast Anticancer Drug Screen. Data for the rad50 strain (AID 155);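 note: 0% = growth of vehicle-only cultures of the same strain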; settings: S. cerevisiae rad50 strain growth inhibition, active compounds read high
How it was run: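 Readout: growth inhibition relative to vehicle-treated cultures. Compound exposure was carried out in a genetically defined yeast strain deficient in DNA damage repair.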

[2] = NCI Yeast Anticancer Drug Screen. Data for the mec2-1 strain (AID 157); settings: S. cerevisiae mec2-1 strain, active compounds read high
How it was run: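 Yeast mec2-1 mutant treated with compound. Readout: growth inhibition vs vehicle controls.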

[3] = NCI Yeast Anticancer Drug Screen. Data for the sgs1 mgt1 strain (AID 161);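 note: 0% = growth of cultures given vehicle only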; settings: S. cerevisiae sgs1 mgt1 strain, active compounds read high
How it was run: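 Test agents were incubated with a DNA-repair-mutant yeast strain. Growth was then read and compared against vehicle-treated controls.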

[4] = NCI Yeast Anticancer Drug Screen. Data for the cln2 rad14 strain (AID 165);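 note: 0% = growth equal to vehicle treated cultures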; settings: S. cerevisiae cln2 rad14 strain, active compounds read high
How it was run: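 cln2 rad14 yeast strain; compound exposure; growth inhibition read vs vehicle controls.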

[5] = NCI Yeast Anticancer Drug Screen. Data for the bub3 strain (AID 167); settings: S. cerevisiae bub3 mutant strain, active compounds read high
How it was run: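 Readout: yeast growth inhibition, expressed relative to vehicle-only wells. The test organism is a mutant strain from a panel with lesions in DNA repair or checkpoint genes.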

[6] = NCI Yeast Anticancer Drug Screen. Data for the mlh1 rad18 strain (AID 175); settings: S. cerevisiae mlh1 rad18 strain growth inhibition, active compounds read high
How it was run: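 Yeast w/ defined DNA-repair lesions; compound exposure; growth vs vehicle controls → % inhibition.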

[7] = at 5.0 µM (retest, dose inferred, filed as 0.5)
[8] = at 50.0 µM (retest, dose inferred, filed as 5.0)

| SMILES | growth inhibition [1, 7] | growth inhibition [1, 8] | growth inhibition ([1]; at 50.0 µM) | growth inhibition [2, 7] | growth inhibition [2, 8] | growth inhibition ([2]; at 50.0 µM) | growth inhibition [3, 7] | growth inhibition [3, 8] | growth inhibition ([3]; at 50.0 µM) | growth inhibition [4, 7] | growth inhibition [4, 8] | growth inhibition ([4]; at 50.0 µM) | growth inhibition [5, 7] | growth inhibition [5, 8] | growth inhibition ([5]; at 50.0 µM) | growth inhibition [6, 7] | growth inhibition [6, 8] | growth inhibition ([6]; at 50.0 µM) |
| --- | --- | --- | --- | --- | --- | --- | --- | --- | --- | --- | --- | --- | --- | --- | --- | --- | --- | --- |
| C=C1C(=O)OC2CC(C)C3C=CC(=O)C3CC12 (stereo not given) | 17% | 55% | 88.7% (active) | 12% | 50% | 91.6% (active) | 15% | 57% | 91.3% (active) | 24% | 40% | 89.3% (active) | 22% | 72% (active) | 88.2% (active) | 16% | 34% | 90.6% (active) |
| Cn1nc(-c2ccc3c(c2)OCO3)[n+]([O-])c2c(=O)n(C)c(=O)nc1-2 | -2% | 79% (active) | 99.2% (active) | -7% | 97% (active) | 99.7% (active) | 0% | 98% (active) | 99.5% (active) | -6% | 97% (active) | 98.2% (active) | -8% | 96% (active) | 99.4% (active) | -7% | 97% (active) | 99.5% (active) |
| CC(=O)N[C@H]1CCC2[C@@H]3CCC4=CC(=O)NCC[C@]4(C)C3CC[C@@]21C (stereo not given in full) | 0% | 89% (active) | 56.5% | -2% | 92% (active) | 46.6% | -3% | 58% | 56.4% | -4% | 78% (active) | 69.5% | 6% | 88% (active) | 96.2% (active) | -2% | 85% (active) | 57.5% |
| C[C@]12CC[C@@H]3c4cc(OCC(F)(F)F)c(O)cc4CC[C@H]3[C@@H]1CC[C@@H]2O | -3% | 97% (active) | 98.6% (active) | -5% | 99% (active) | 98.5% (active) | 10% | 99% (active) | 98.8% (active) | -13% | 97% (active) | 98.2% (active) | 5% | 99% (active) | 98.8% (active) | -6% | 98% (active) | 98.6% (active) |
| O=C1c2sccc2-c2cccc3cccc1c23 (tested in a mixture with another compound) | 87% (active) | 98% (active) | 97.2% (active) | 63% | 99% (active) | 98% (active) | 59% | 99% (active) | 96.2% (active) | 20% | 96% (active) | 82.5% (active) | 29% | 98% (active) | 83.2% (active) | 86% (active) | 98% (active) | 95% (active) |
| CCCCCCCCCCCCCCSC(=NCC)NCC | 99% (active) | 99% (active) | 99.2% (active) | 100% (active) | 100% (active) | 99.5% (active) | 100% (active) | 100% (active) | 99.2% (active) | 99% (active) | 99% (active) | 97.4% (active) | 99% (active) | 99% (active) | 99.3% (active) | 99% (active) | 99% (active) | 99% (active) |
| Cc1ccc(O)c(-c2cscn2)c1 | 49% | 68% | 62.6% | 39% | 60% | 6.95% | 15% | 22% | 55.5% | 65% | 72% (active) | 31.5% | 46% | 50% | 48.5% | 47% | 59% | 85.7% (active) |
| O=C(/C=C(/c1ccccc1)P(=O)(c1ccccc1)c1ccccc1)c1ccccc1 | -2% | 97% (active) | 97.9% (active) | -15% | 97% (active) | 98.6% (active) | -5% | 97% (active) | 98.8% (active) | -4% | 71% (active) | 97.8% (active) | -5% | 86% (active) | 97.8% (active) | 15% | 99% (active) | 98.6% (active) |
| COC1OC(CI)C(OC(c2ccccc2)(c2ccccc2)c2ccccc2)C(OC(c2ccccc2)(c2ccccc2)c2ccccc2)C1OC(c1ccccc1)(c1ccccc1)c1ccccc1 (stereo not given) | -14% | -6% | 96.4% (active) | -17% | -22% | 98.5% (active) | -8% | -18% | 94.5% (active) | -10% | 14% | 97.8% (active) | 1% | -13% | 97% (active) | -17% | 11% | 95.9% (active) |
| CCCCC(CC)CCC(C)OC(=O)C(O)c1ccccc1 (stereo not given) | -1% | 86% (active) | 61.8% | -6% | 87% (active) | 86.7% (active) | -4% | 85% (active) | 83% (active) | 1% | 82% (active) | 32.5% | 1% | 88% (active) | 75.5% (active) | -4% | 90% (active) | 87.8% (active) |
| CCCCCCCC(=O)/C=C/c1ccc(C)cc1 | -161% | -136% | 56.8% | -54% | -50% | 44.1% | -69% | -65% | 67.6% | -62% | -86% | 30.2% | -61% | -47% | 65.8% | -128% | -119% | 45% |
| COC(=O)C12OCC34C(CC5C(C)C6=CC(=O)OC6=CC5(C)C3C(O)C1O)OC(=O)C(O)C24 (stereo not given) | 26% | 84% (active) | 89.7% (active) | 30% | 82% (active) | 91.4% (active) | -18% | 94% (active) | 91% (active) | -6% | 96% (active) | 88.1% (active) | -2% | 95% (active) | 89.3% (active) | 33% | 93% (active) | 81.3% (active) |
| Oc1ccc2c(c1)Cc1cc(Br)ccc1-2 | 3% | 99% (active) | 98.5% (active) | -6% | 99% (active) | 98.9% (active) | 7% | 80% (active) | 98.6% (active) | -5% | 99% (active) | 97.8% (active) | 24% | 99% (active) | 98.5% (active) | -11% | 99% (active) | 98.2% (active) |
| CCN1CCC(O)(/C=C/c2cccc(C)c2)C(C(=O)/C=C/c2cccc(C)c2)C1 (stereo not given) | 42% | 96% (active) | 91% (active) | 41% | 98% (active) | 93% (active) | 95% (active) | 92% (active) | 90.8% (active) | 91% (active) | 93% (active) | 90.2% (active) | 95% (active) | 96% (active) | 88.2% (active) | 64% | 98% (active) | 92.7% (active) |
| O=C1CSc2ccccc2-n2cccc21 | 5% | 6% | 9.55% | 11% | 8% | 3.35% | 6% | -4% | 61.5% | 32% | 30% | -1.1% | 77% (active) | 77% (active) | -11.2% | 5% | 15% | 1.95% |
| CN(C)/C=C(\C(=O)c1ccccc1)n1nc(-c2ccccc2)cc1-c1ccccc1 | 15% | 45% | 72.5% (active) | -4% | 20% | 73.7% (active) | 11% | 48% | 83.3% (active) | 22% | 50% | 70.2% (active) | -3% | 38% | 74% (active) | 16% | 54% | 81.3% (active) |
| NC(=O)C#CC#CC#CCO | 11% | 62% | 92.8% (active) | 24% | 62% | 94.8% (active) | 18% | 78% (active) | 94% (active) | 25% | 39% | 91.8% (active) | 38% | 77% (active) | 93.5% (active) | 19% | 67% | 92.7% (active) |
| CC1=C(C(=O)Nc2ccccc2)C(c2ccc(C(C)C)cc2)C(C(=O)Nc2ccccc2)=C(C)N1 | 0% | 94% (active) | 97.5% (active) | -3% | 91% (active) | 94.6% (active) | 0% | 94% (active) | 47.6% | -13% | 94% (active) | 90.8% (active) | 2% | 93% (active) | 91% (active) | -3% | 90% (active) | 96.2% (active) |
| Cc1ccc(S(=O)(=O)CC2(Br)Cc3ccccc3C2=O)cc1 (stereo not given) | 79% (active) | 99% (active) | 97.3% (active) | 76% (active) | 99% (active) | 98.8% (active) | 86% (active) | 99% (active) | 99.1% (active) | 24% | 99% (active) | 98.2% (active) | 85% (active) | 99% (active) | 99% (active) | 75% (active) | 98% (active) | 98.5% (active) |
| CC(C)=CCC(OC(=O)CC(C)C)C1=CC(=O)c2c(O)ccc(O)c2C1=O (stereo not given) | -1% | 99% (active) | 87.3% (active) | 1% | 99% (active) | 89.2% (active) | 1% | 99% (active) | 89.7% (active) | -17% | 99% (active) | 82.2% (active) | 2% | 99% (active) | 86% (active) | 1% | 99% (active) | 87.4% (active) |
